From PubChem BioAssay (EPA / NIEHS)
Results filed as inconclusive are left out. Calls of active or inactive are those of the source. Rule for the calls, unless noted: active = hit-call score of the fitted dose curve at least 0.9, where 1 is the maximum; inconclusive = response in the unintended direction; inactive = score below 0.9.

What was measured:
[1] = ATG_VDRE_CIS: Attagene CIS-FACTORIAL HepG2 Assay for human Vitamin D Receptor Element (VDRE) (AID 2282968; active = hit-call score of the fitted dose curve at least 0.9, where 1 is the maximum; inactive = score below 0.9); conditions: HepG2 VDRE cis-reporter transcription, actives raise or lower the signal
Method in brief: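 Measures endogenous factor activity through cis-element-driven reporter transcripts in transiently transfected HepG2. Cells are treated 24 h; reporter mRNA is quantified by RT-PCR and capillary electrophoresis; fitting is bidirectional.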

[2] = target: Nuclear receptor subfamily 1 group I member 3 (Homo sapiens) (UniProt Q14994); test: ATG_CAR_TRANS: Attagene TRANS-FACTORIAL HepG2 Assay for human Constitutive Androstane Receptor (CAR) (AID 2282969); conditions: HepG2 Attagene TRANS-FACTORIAL CAR reporter;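 note: activators raise reporter mRNA above DMSO so AC50 marks induction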
Nuclear receptor subfamily 1 group I member 3 (Homo sapiens), sequence (Q14994 whole entry, looked up, the tested form may be a part): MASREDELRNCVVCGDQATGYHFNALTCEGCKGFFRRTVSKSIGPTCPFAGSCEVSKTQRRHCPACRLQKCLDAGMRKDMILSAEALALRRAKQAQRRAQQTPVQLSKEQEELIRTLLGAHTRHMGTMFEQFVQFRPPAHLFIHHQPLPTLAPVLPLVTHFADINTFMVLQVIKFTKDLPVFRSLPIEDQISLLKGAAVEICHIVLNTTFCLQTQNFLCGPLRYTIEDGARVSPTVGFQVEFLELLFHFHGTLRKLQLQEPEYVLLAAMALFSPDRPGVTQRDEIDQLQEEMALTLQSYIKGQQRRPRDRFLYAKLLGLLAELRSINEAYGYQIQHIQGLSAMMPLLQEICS
Method in brief: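 Signal is reporter mRNA induction relative to DMSO, measured 24 h after dosing by RT-PCR with fluorescent primer extension and capillary electrophoresis. Human HepG2 liver cells carried transiently transfected chimeric NR-Gal4/GAL4-UAS reporter constructs.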

[3] = ATG_GAL4_TRANS: Attagene TRANS-FACTORIAL HepG2 Assay for GAL4 (Internal Marker) (AID 2282976); conditions: HepG2 Attagene TRANS GAL4 internal marker reporter
Method in brief: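 Fluorescence from capillary electrophoresis of labelled RT-PCR products quantifies reporter mRNA induction after 24 h dosing of HepG2 cells carrying transfected GAL4-UAS reporter transcription units. Vehicle DMSO serves as baseline.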

[4] = target: Glucocorticoid receptor (Homo sapiens) (UniProt P04150); test: ATG_GR_TRANS: Attagene TRANS-FACTORIAL HepG2 Assay for human Glucocorticoid Receptor (GR) (AID 2282978); conditions: HepG2 Attagene TRANS GR reporter, mRNA transcription;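 note: activators score as hits since higher reporter transcript over DMSO is fitted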
Glucocorticoid receptor (Homo sapiens), sequence (P04150 whole entry, looked up, the tested form may be a part): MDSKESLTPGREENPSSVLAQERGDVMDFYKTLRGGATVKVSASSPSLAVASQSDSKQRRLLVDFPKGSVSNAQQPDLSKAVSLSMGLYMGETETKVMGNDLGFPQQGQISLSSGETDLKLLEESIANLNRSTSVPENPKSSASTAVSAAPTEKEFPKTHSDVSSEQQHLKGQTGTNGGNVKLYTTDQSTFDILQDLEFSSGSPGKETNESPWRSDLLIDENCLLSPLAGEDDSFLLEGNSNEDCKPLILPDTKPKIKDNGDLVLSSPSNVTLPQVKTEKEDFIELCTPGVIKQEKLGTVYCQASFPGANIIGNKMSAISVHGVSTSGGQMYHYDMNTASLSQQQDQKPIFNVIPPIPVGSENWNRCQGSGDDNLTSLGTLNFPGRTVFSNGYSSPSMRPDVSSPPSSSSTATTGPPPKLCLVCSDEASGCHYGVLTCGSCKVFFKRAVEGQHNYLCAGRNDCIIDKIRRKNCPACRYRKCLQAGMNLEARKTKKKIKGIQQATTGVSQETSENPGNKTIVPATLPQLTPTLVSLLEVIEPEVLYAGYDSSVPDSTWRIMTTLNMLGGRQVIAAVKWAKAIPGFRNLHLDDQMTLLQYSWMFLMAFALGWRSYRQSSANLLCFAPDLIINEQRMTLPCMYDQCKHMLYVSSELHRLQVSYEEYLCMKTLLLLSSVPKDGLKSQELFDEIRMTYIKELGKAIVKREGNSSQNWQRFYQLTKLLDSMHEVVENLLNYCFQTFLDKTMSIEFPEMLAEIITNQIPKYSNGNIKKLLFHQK
Method in brief: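 Measurement of GAL4-UAS-driven reporter mRNA in human HepG2 liver cells 24 h post-dosing, using RT-PCR with fluorescent labelling and capillary electrophoresis; the transfected constructs report exogenous NR-GAL4 chimera activity, fitted upward against DMSO.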

[5] = target: Bile acid receptor (Homo sapiens) (UniProt Q96RI1); test: ATG_FXR_TRANS: Attagene TRANS-FACTORIAL HepG2 Assay for Farnesoid X Receptor (FXR) (AID 2282979); conditions: HepG2 Attagene TRANS FXR-GAL4 reporter transcription;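 note: hits raise reporter mRNA above DMSO so AC50 marks FXR activation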
Bile acid receptor (Homo sapiens), sequence (Q96RI1 whole entry, looked up, the tested form may be a part): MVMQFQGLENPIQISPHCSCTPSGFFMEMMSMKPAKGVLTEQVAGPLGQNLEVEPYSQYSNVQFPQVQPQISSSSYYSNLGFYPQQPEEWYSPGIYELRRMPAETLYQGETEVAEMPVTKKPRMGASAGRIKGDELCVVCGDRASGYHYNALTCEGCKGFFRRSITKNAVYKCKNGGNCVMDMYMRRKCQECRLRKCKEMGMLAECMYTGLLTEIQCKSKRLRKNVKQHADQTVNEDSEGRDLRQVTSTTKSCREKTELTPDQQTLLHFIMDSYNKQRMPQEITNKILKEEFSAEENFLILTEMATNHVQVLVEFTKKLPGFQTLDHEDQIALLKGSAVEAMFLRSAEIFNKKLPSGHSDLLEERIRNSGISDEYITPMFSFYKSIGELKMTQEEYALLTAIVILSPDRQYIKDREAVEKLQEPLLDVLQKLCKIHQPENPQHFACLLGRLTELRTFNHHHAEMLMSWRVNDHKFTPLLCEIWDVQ
Method in brief: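 Chimeric FXR-GAL4 activity in transiently transfected human HepG2 liver cells is scored as induction of reporter mRNA after 24 h of dosing. Detection uses RT-PCR with fluorescent labelling and capillary electrophoresis, with DMSO serving as baseline.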

[6] = target: Oxysterols receptor LXR-alpha (Homo sapiens) (UniProt Q13133); test: ATG_LXRa_TRANS: Attagene TRANS-FACTORIAL HepG2 Assay for human Liver X Receptor alpha (LXRa) (AID 2282980); conditions: HepG2 Attagene TRANS reporter, LXRa transactivation
Oxysterols receptor LXR-alpha (Homo sapiens), sequence (Q13133 whole entry, looked up): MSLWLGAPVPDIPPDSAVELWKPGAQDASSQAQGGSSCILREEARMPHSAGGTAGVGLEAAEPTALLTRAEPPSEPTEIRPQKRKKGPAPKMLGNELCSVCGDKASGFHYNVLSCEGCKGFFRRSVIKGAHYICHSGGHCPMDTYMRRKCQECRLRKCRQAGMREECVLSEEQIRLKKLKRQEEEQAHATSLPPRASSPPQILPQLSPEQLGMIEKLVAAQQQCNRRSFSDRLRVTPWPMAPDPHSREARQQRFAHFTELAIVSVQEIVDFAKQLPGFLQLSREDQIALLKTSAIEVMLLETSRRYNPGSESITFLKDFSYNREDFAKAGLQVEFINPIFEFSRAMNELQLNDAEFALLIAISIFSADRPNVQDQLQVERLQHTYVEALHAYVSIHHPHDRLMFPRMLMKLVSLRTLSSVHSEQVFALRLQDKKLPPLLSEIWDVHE
Method in brief: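 Transient HepG2 transfectants, 24 h dosing, RT-PCR/CE mRNA reporter quantitation; gain-of-signal vs DMSO.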

[7] = target: Oxysterols receptor LXR-beta (Homo sapiens) (UniProt P55055); test: ATG_LXRb_TRANS: Attagene TRANS-FACTORIAL HepG2 Assay for human Liver X Receptor beta (LXRb) (AID 2282981); conditions: HepG2 Attagene TRANS GAL4-LXRb reporter, mRNA
Method in brief: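 After 24 h of chemical treatment, transfected HepG2 cells yield total RNA; reporter cDNA is PCR-amplified, FAM-labelled, HpaI-cut and run on capillary electrophoresis. Signal reflects chimeric LXRb-Gal4 activity on GAL4-UAS reporters.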

[8] = ATG_M_06_TRANS: Attagene TRANS-FACTORIAL HepG2 Assay for M06 Transcription Factor (Internal Marker) (AID 2282983); conditions: HepG2 Attagene TRANS M06 internal marker reporter;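 note: reporter transcript level by RT-PCR then capillary electrophoresis fluorescence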
Method in brief: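 Human liver HepG2 cells bearing transiently transfected chimeric NR-GAL4 reporter units were treated with chemicals for 24 h. Total RNA was reverse-transcribed, reporter sequences amplified and labelled, then quantified by capillary electrophoresis. Activity was fitted upward relative to DMSO.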

[9] = target: Nuclear receptor subfamily 4 group A member 2 (Homo sapiens) (UniProt P43354); test: ATG_NURR1_TRANS: Attagene TRANS-FACTORIAL HepG2 Assay for human Nuclear Receptor Related Protein 1 (NURR1) (AID 2282985); conditions: HepG2 Attagene TRANS reporter, mRNA readout
Method in brief: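 Measures transcriptional activation by an exogenous NR-Gal4 chimera in transfected HepG2 liver cells. After 24 h, reporter RNA is reverse-transcribed, amplified and resolved by capillary electrophoresis; DMSO defines baseline.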

[10] = target: human Peroxisome Proliferator-activated Receptor delta (PPARd), PPARD (gene 5467) (UniProt Q03181); test: ATG_PPARd_TRANS: Attagene TRANS-FACTORIAL HepG2 Assay for human Peroxisome Proliferator-activated Receptor delta (PPARd) (AID 2283002)
human Peroxisome Proliferator-activated Receptor delta (PPARd), PPARD (gene 5467), sequence (Q03181 whole entry, looked up, the tested form may be a part): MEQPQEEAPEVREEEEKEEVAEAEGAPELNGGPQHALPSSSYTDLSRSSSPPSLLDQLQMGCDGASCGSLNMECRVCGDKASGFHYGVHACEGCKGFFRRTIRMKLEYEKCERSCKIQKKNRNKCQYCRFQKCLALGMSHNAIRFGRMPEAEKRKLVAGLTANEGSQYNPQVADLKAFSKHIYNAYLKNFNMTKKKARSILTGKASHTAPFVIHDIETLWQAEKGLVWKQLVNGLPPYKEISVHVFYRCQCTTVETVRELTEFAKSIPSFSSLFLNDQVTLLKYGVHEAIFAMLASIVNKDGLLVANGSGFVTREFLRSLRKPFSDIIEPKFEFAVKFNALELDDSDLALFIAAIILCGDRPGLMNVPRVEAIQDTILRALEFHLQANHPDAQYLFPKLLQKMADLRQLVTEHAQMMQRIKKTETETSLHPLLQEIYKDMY
Method in brief: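 Read-out is induced reporter mRNA, quantified by RT-PCR with fluorescent labelling and capillary electrophoresis after 24 h dosing. Cells are HepG2 transiently carrying multiple GAL4-UAS reporter units driven by exogenous NR-GAL4 chimeras; DMSO serves as baseline.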

[11] = target: Peroxisome proliferator-activated receptor gamma (Homo sapiens) (UniProt P37231); test: ATG_PPARg_TRANS: Attagene TRANS-FACTORIAL HepG2 Assay for human Peroxisome Proliferator-activated Receptor-gamma (PPARg) (AID 2283007)
Peroxisome proliferator-activated receptor gamma (Homo sapiens), sequence (P37231 whole entry, looked up): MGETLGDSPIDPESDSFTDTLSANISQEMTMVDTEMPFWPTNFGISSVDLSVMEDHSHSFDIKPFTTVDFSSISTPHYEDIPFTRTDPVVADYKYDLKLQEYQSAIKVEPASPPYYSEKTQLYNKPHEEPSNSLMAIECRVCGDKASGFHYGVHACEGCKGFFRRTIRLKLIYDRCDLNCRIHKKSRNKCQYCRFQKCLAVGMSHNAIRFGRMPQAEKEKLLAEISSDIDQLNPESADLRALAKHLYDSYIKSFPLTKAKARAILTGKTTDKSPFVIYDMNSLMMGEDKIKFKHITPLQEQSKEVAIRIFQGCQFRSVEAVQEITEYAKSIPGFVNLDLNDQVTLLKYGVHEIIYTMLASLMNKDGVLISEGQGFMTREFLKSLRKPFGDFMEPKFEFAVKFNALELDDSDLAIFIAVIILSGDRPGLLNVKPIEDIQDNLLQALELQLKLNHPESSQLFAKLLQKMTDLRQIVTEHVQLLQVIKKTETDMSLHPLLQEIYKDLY
Method in brief: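 Multiplexed reporter transcription units in HepG2, 24 h dosing, reporter transcripts quantified by fluorescent RT-PCR and capillary electrophoresis. Increase over DMSO scored.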

[12] = target: human Vitamin D Receptor (VDR), VDR (gene 7421) (UniProt P11473); test: ATG_VDR_TRANS: Attagene TRANS-FACTORIAL HepG2 Assay for human Vitamin D Receptor (VDR) (AID 2283022)
human Vitamin D Receptor (VDR), VDR (gene 7421), sequence (P11473 whole entry, looked up, the tested form may be a part): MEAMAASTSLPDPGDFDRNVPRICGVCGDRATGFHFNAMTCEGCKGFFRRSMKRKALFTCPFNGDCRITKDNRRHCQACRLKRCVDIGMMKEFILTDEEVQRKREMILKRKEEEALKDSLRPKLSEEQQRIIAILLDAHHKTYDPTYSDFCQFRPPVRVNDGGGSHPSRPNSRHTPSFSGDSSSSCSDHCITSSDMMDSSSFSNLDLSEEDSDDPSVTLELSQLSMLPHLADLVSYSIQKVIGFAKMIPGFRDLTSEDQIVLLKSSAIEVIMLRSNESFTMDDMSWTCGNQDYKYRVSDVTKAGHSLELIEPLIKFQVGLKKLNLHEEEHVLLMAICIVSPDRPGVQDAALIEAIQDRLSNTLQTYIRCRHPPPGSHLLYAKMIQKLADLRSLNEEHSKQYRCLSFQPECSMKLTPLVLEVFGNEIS
Method in brief: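 Fluorescence of labelled reporter cDNA fragments, resolved by capillary electrophoresis, gives mRNA induction after 24 h treatment of HepG2 cells carrying transfected Gal4-fusion reporter units. Activity is fitted in the positive direction with DMSO as baseline.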

[13] = TOX21_p53_BLA_p4_viability: Viability Assessment in the Tox21 HCT-116 p53 Agonism Beta-lactamase Assay, Phase 4 (AID 2283597);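 note: hits lower the luminescence signal meaning cytotoxicity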
Method in brief: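 Viability is taken as cellular ATP: after 16 h compound exposure of HCT116 cells and a 2 h room-temperature CCF4-AM substrate step, CellTiter-Glo reagent is added and luminescence is measured 30 min later.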

[14] = ATG_M_19_TRANS: Attagene TRANS-FACTORIAL HepG2 Assay for M19 Transcription Factor (Internal Marker) (AID 2282974); conditions: HepG2 Attagene TRANS-FACTORIAL M19 internal marker reporter
Method in brief: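 Measured here: internal-marker reporter transcript from HepG2 cells transfected with MRTUs, harvested at 24 h. cDNA PCR products were 6-FAM labelled by primer extension, cut with HpaI for 2 h at 37 C, and resolved by CE.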

[15] = ATG_NF_kB_CIS: Attagene CIS-FACTORIAL HepG2 Assay for human Nuclear Factor Kappa B (NF-kB) (AID 2282991; active = hit-call score of the fitted dose curve at least 0.9, where 1 is the maximum; inactive = score below 0.9); conditions: HepG2 Attagene cis-factorial NF-kB reporter mRNA; actives raise or lower the signal
Method in brief: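 HepG2, transient multi-reporter transfection, cis promoter elements (endogenous TFs). 24 h exposure. Total RNA → RT → PCR → 6-FAM label → HpaI → CE. Gain/loss vs DMSO.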

[16] = target: human Thyroid Receptor alpha (THRa1), THRA (gene 7067) (UniProt P10827); test: ATG_THRa1_TRANS: Attagene TRANS-FACTORIAL HepG2 Assay for human Thyroid Receptor alpha (THRa1) (AID 2283014)
human Thyroid Receptor alpha (THRa1), THRA (gene 7067), sequence (P10827 whole entry, looked up, the tested form may be a part): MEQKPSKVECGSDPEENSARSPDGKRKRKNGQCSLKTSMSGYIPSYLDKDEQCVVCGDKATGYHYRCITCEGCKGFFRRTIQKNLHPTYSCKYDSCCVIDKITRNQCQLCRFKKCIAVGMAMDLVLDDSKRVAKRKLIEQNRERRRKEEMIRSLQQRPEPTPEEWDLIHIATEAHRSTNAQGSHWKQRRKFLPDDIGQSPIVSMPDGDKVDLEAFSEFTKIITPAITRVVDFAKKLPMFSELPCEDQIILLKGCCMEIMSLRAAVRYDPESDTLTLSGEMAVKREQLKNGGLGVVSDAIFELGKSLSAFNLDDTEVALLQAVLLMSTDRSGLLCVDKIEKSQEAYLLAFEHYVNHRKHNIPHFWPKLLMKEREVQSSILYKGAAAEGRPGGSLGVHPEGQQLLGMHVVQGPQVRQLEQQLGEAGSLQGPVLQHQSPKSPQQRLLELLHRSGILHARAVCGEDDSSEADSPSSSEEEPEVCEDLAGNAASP
Method in brief: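 First, HepG2 cells receive multiple GAL4-UAS reporter units and the chimeric receptor. They are then dosed for 24 h, after which RNA is reverse-transcribed, amplified, labelled, HpaI-cut and sized by capillary electrophoresis; gain relative to DMSO is scored.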

[17] = CCTE_Harrill_HTTr_Viability_MCF7: CCTE's 6-hour Cell Viability Assessment for the High-Throughput Transcriptomics (HTTr) Platform, in MCF-7 cells cultured in DMEM + 10% fetal bovine serum, Harrill Lab (AID 2284010; active = hit-call score of the fitted dose curve at least 0.9, where 1 is the maximum; inactive = score below 0.9)
Method in brief: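 Eight-point concentration series, six-hour exposure. Propidium iodide exclusion imaged to assess membrane integrity as a cytotoxicity readout; bidirectional fitting was done with DMSO as negative control and activity baseline.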

[18] = CCTE_Harrill_HTTr_Apoptosis_MCF7: CCTE's 6-hour Apoptosis Assessment for the High-Throughput Transcriptomics (HTTr) Platform, in MCF-7 cells cultured in DMEM + 10% fetal bovine serum, Harrill Lab (AID 2284011; active = hit-call score of the fitted dose curve at least 0.9, where 1 is the maximum; inactive = score below 0.9)
Method in brief: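 Cells are dosed with test chemicals at eight concentrations and imaged 6 hours later for caspase-3/7 activity using a green fluorogenic detection reagent. Activity is fitted in both directions against DMSO controls.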

[19] = target: human RAR-related Orphan Receptor beta (RORb), RORB (gene 6096) (UniProt Q92753); test: ATG_RORb_TRANS: Attagene TRANS-FACTORIAL HepG2 Assay for human RAR-related Orphan Receptor beta (RORb) (AID 2283010)
human RAR-related Orphan Receptor beta (RORb), RORB (gene 6096), sequence (Q92753 whole entry, looked up, the tested form may be a part): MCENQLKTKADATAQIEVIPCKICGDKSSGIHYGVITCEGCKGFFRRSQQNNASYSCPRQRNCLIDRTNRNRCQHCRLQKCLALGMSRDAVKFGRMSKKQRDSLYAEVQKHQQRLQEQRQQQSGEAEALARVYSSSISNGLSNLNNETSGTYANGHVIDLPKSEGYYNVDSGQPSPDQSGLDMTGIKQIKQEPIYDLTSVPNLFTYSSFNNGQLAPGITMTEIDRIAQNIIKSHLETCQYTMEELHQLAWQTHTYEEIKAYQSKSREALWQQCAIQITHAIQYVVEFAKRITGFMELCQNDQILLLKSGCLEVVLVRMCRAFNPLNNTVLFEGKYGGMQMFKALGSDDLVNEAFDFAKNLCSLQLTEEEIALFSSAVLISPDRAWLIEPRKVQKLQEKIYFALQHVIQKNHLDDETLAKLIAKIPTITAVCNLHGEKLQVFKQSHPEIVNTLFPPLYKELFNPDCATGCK
Method in brief: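 Multiplexed transcription-factor reporter assay: HepG2 cells transiently carrying NR-Gal4/GAL4-UAS constructs, 24 h treatment, mRNA quantified by RT-PCR plus capillary electrophoresis fluorescence; activity scored as induction over DMSO.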

[20] = target: human RAR-related Orphan Receptor gamma (RORg), RORC (gene 6097) (UniProt P51449); test: ATG_RORg_TRANS: Attagene TRANS-FACTORIAL HepG2 Assay for human RAR-related Orphan Receptor gamma (RORg) (AID 2283011)
human RAR-related Orphan Receptor gamma (RORg), RORC (gene 6097), sequence (P51449 whole entry, looked up, the tested form may be a part): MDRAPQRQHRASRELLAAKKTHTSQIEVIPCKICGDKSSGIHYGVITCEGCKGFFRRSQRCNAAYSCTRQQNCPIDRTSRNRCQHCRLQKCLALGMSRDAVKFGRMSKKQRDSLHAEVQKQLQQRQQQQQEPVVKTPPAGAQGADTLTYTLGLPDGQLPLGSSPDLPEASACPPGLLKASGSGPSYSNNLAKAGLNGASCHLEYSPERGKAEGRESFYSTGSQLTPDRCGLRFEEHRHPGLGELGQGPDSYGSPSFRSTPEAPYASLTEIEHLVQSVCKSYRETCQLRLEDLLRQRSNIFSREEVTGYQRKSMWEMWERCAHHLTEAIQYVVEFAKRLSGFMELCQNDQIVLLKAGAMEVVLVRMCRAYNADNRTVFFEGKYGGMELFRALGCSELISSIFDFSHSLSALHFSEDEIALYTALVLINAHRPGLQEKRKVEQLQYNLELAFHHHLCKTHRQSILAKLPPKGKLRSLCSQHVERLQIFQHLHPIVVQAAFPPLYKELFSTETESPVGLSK
Method in brief: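 Activity is scored as increase in GAL4-UAS reporter mRNA over DMSO, detected by fluorescent RT-PCR and capillary electrophoresis in HepG2 cells transiently expressing a RORg-Gal4 chimera, 24 h after dosing.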

Measured: AC50

CCCCCCCCCCCCCCCCCC[N+](C)(C)C
active: [1] 6.1 µM | [3] 15.4 µM | [4] 11.8 µM | [5] 15.9 µM | [11] 32.7 µM | [13] 65.7 µM
inactive: [2] | [6] | [7] | [8] | [9] | [10] | [12]

Cc1ccnc(N)c1
inactive: [14] | [3] | [7] | [15] | [11] | [16] | [13] | [17] | [18]

CCCCNC(N)=O
inactive: [1] | [2] | [3] | [4] | [5] | [7] | [8] | [10] | [11] | [19] | [16] | [12] | [13]

CCCCCCC1CCCC(=O)O1 (configuration not stated)
inactive: [3] | [4] | [6] | [8] | [9] | [12] | [13]
active: [10] 52.6 µM

CCC(=O)OCc1ccc(OC)cc1
inactive: [1] | [2] | [14] | [3] | [4] | [5] | [6] | [7] | [9] | [10] | [20] | [13]

CCc1cc(C(N)=S)ccn1
inactive: [6] | [19] | [12] | [13] | [17] | [18]

C=CCOCC(CC)(CO)COCC=C
inactive: [1] | [2] | [14] | [7] | [10] | [20] | [16] | [13]

O=C(CC(C(=O)OC1CCCCC1)S(=O)(=O)O)OC1CCCCC1 (configuration not stated)
active: [11] 47.7 µM
inactive: [2] | [14] | [3] | [5] | [6] | [8] | [20] | [16]

O=C1NC(=O)C2CC=CCC12 (configuration not stated)
inactive: [7] | [8] | [10] | [12] | [13]

Cc1cc(O)cc(C)c1Cl
inactive: [3] | [4] | [6] | [7] | [8] | [9] | [10] | [11] | [17] | [18]

CC(=O)CCc1ccccc1
inactive: [14] | [3] | [7] | [15] | [19] | [20] | [12] | [13]

Cc1cc(-n2nc3ccc(Cl)cc3n2)c(O)c(C(C)(C)C)c1
inactive: [2] | [3] | [4] | [5] | [8] | [9] | [10] | [20]

CCCCC(CC)COC(=O)CS (configuration not stated)
inactive: [14] | [3] | [4] | [9] | [12] | [13]
active: [1] 26.4 µM

CNC[C@H](O)[C@@H](O)[C@H](O)[C@H](O)CO
inactive: [1] | [5] | [8] | [15] | [19] | [12]
